Here are results for eight molecules from PubChem BioAssay.

Activity calls are given as the source filed them.

A short description of test [1]: optical density shifts of acrAB sulA E. coli – strain DRC41, OD650, 48 h, E. coli filamentation inducer project, primary screen (AID 1152).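 Further: E. coli MC1000 strain DRC41 lacking acrAB efflux pump and sulA.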 The note with it: higher = more signal, called active from +8 up or from −8 down.
Test [2] can be described thus: probe aLefty1 binding on compound microarray – biochemical, small-molecule microarray, 635/667 nm fluorescence, primary screen (AID 1153).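 Further: score merges spot fluorescence with signal-to-noise ratio from the scanned slide images.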 The note with it: higher = more signal.
Test [3] in a line: plasmodial surface anion channel blockers, osmotic lysis – cell-based, P. falciparum Indochina, OD700, 1 h, primary screen (AID 1154). As to conditions: P. falciparum Indochina infected RBC osmotic lysis, higher = more signal, called active from +8 up or from −8 down.
Test [4] in a line: plasmodial surface anion channel blockers, osmotic lysis – cell-based, P. falciparum Indochina, OD700, 2 h, primary screen (AID 1155).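 Further: lysis reports solute entry through the parasite surface anion channel PSAC.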 As to conditions: P. falciparum Indochina infected erythrocytes, higher = more signal, called active from +8 up or from −8 down.
Test [5] in a line: changes in parasitized red cell lysis, either direction – P. falciparum Indochina, OD700, 3 h, PSAC antagonist project, primary screen (AID 1156). The note with it: P. falciparum-infected erythrocytes, osmotic lysis, higher = more signal, called active from +8 up or from −8 down.
The nature of test [6]: plasmodial surface anion channel blockers, osmotic lysis – cell-based, P. falciparum Indochina, OD700, 18 h, primary screen (AID 1157). The note with it: P. falciparum Indochina infected erythrocytes, osmotic lysis OD700, 18 h; higher = more signal, called active from +8 up or from −8 down.
A short description of test [7]: S6 kinase pathway phospho-S6 level changes – cell-based, A549, cytoblot, luminescence, serum-stimulated, primary screen (AID 1158).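 Further: serum-stimulated A549 lung adenocarcinoma cells; signal is phosphorylated S6 detected by cytoblot immunostaining with HRP secondary.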 The note with it: 5 h, higher = more signal.
The target in test [8] is NADPH oxidase 2 (Homo sapiens) (UniProt P04839). As to the kind of experiment: compounds shifting NOX2 Amplex Red fluorescence – cell-based, HEK293-NOX2, PMA-stimulated, NOX inhibitor project, primary screen (AID 1159). Further: test concentration not given here. As to conditions: 45 min, higher = more signal, called active from +8 up or from −8 down.
For test [9], the target named is NADPH oxidase 4 (Homo sapiens) (UniProt Q9NPH5). Kind of test: compounds shifting NOX4 Amplex Red fluorescence – cell-based, HEK293-NOX4, tetracycline-induced, NOX inhibitor project, primary screen (AID 1160). The note with it: HEK293-NOX4, Amplex Red H2O2 fluorescence, 45 min; higher = more signal, called active from +8 up or from −8 down.
In test [10] the target is NADPH oxidase 5 (Homo sapiens) (UniProt Q96PH1). Kind of test: compounds shifting NOX5 Amplex Red fluorescence – cell-based, HEK293-NOX5, NOX inhibitor project, primary screen (AID 1161). As to conditions: HEK293-NOX5, ionomycin, 45 min, higher = more signal.
Test [11] can be described thus: compound effects on lung adenocarcinoma cell viability – A549, calcein-AM fluorescence, 48 h, basal, profiling panel (AID 1162). Further: test concentration not given here. As to conditions: higher = more signal.
Test [12] can be described thus: compound effects on differentiated 3T3-L1 adipocyte viability – cell-based, 3T3-L1 adipocytes, calcein-AM fluorescence, 48 h, basal, profiling panel (AID 1163). Further: test concentration not given here. The note with it: 3T3-L1 adipocytes viability, higher = more signal.
The nature of test [13]: compound effects on hepatocellular carcinoma cell viability – HepG2, calcein-AM fluorescence, 48 h, basal, profiling panel (AID 1164). Further: test concentration not given here. The note with it: higher = more signal.
Test [14] can be described thus: compound effects on multiple myeloma cell viability – MM1S, calcein-AM fluorescence, 48 h, basal, profiling panel (AID 1165).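 Further: viability of MM1S multiple myeloma cells under basal unstimulated conditions; test concentration not given here.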 The note with it: higher = more signal.
A short description of test [15]: calcein-AM signal in unstimulated myeloma cells – cell-based, calcein-AM fluorescence, 48 h, PK04 Diversity Set, profiling panel (AID 1166).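 Further: cells grown under basal conditions without added stimulus; test concentration not given here.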 As to conditions: RPMI8226 myeloma viability, higher = more signal.
Test [16] can be described thus: JC-1 mitochondrial signal, unstimulated HepG2 cells – cell-based, JC-1 fluorescence, 24 h, 100 nL compound, profiling panel (AID 1167). Further: test concentration not given here. As to conditions: HepG2 mitochondrial potential, higher = more signal.
Test [17] can be described thus: JC-1 mitochondrial signal, unstimulated adipocytes – cell-based, JC-1 fluorescence, 3T3-L1 adipocytes, 24 h, 100 nL compound, profiling panel (AID 1168). Further: test concentration not given here. The note with it: JC-1 mitochondrial fluorescence, higher = more signal, called active from +8 up or from −8 down.
Test [18] can be described thus: JC-1 mitochondrial signal, unstimulated myeloma cells – cell-based, JC-1 fluorescence, RPMI8226, 24 h, 100 nL compound, profiling panel (AID 1169). Further: test concentration not given here. The note with it: JC-1 mitochondrial potential fluorescence, higher = more signal.
Test [19] can be described thus: JC-1 mitochondrial signal, unstimulated MM1S myeloma – cell-based, JC-1 fluorescence, 24 h, 100 nL compound, profiling panel (AID 1170). Further: test concentration not given here. The note with it: MM1S mitochondrial potential, higher = more signal.
Test [20] in a line: resazurin metabolic signal in A549 cells – cell-based, resazurin fluorescence, 24 h, PK04 Diversity Set, profiling panel (AID 1171). Further: test concentration not given here. As to conditions: A549 viability, higher = more signal, called active from +8 up or from −8 down.

Chain of NADPH oxidase 4 (Homo sapiens) (Q9NPH5 whole entry, looked up): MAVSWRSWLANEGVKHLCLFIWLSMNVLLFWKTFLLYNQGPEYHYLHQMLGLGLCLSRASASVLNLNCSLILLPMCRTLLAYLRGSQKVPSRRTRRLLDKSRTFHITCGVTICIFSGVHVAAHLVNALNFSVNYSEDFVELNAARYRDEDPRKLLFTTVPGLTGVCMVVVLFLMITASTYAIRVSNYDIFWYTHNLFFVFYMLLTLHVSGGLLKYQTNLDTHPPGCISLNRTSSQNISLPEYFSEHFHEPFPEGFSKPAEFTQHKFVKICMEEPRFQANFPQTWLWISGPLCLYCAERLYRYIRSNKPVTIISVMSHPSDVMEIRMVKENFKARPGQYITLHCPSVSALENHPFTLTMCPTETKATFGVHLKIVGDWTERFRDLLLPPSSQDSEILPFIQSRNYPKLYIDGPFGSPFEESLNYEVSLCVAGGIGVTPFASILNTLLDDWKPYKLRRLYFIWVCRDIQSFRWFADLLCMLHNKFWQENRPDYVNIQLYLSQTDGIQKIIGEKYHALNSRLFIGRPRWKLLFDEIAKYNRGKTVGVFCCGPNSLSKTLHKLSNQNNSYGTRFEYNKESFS
Chain of NADPH oxidase 2 (Homo sapiens) (P04839 whole entry, looked up): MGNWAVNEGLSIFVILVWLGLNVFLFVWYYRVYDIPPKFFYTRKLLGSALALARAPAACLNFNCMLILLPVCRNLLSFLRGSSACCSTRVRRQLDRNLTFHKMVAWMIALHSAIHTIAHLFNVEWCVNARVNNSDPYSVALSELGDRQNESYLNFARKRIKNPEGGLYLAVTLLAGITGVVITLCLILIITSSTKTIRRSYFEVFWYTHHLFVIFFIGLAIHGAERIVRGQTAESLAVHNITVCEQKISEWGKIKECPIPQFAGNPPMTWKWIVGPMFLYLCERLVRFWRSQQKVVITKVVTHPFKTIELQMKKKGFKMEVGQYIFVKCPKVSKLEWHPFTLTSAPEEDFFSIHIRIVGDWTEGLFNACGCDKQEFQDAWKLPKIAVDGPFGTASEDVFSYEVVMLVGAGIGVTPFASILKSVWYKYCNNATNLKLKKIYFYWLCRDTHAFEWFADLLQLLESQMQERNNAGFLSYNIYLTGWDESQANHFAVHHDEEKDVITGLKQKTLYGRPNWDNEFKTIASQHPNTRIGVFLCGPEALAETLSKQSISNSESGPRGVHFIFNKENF
Chain of NADPH oxidase 5 (Homo sapiens) (Q96PH1 whole entry, looked up): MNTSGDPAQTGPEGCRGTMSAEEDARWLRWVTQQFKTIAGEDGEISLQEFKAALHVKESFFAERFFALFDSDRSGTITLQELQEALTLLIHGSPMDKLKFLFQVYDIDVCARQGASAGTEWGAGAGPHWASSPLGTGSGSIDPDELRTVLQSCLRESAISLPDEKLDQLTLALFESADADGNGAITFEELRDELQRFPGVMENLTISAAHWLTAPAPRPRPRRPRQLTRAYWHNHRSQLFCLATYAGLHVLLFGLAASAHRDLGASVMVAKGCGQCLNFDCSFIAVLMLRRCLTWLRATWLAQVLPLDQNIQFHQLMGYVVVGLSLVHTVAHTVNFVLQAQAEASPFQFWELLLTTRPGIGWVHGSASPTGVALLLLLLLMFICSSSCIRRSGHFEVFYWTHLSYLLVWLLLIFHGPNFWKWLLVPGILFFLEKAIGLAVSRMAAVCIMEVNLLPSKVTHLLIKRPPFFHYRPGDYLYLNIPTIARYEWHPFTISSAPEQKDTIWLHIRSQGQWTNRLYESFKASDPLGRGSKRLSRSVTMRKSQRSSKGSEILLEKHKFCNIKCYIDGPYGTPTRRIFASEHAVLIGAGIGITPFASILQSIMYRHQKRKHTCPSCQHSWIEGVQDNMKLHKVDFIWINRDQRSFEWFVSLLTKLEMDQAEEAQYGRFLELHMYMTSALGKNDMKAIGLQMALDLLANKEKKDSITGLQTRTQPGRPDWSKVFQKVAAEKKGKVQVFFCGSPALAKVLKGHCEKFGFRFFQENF

For `CO[C@H]1COC(=O)CC=C[C@H](C)[C@@H](NS(=O)(=O)c2ccc(C)cc2)COC(=O)CC=C[C@@H]1C`, the z-score in test [1] was -1.05 (inactive); in [3] it was 0.0723 (inactive); in [4], -1.13 (inactive); in test [5] it was 0.157 (inactive); in test [6], -0.592 (inactive); in [7], 5.19. In addition, the z-score in test [8] was 0.0288 (inactive); in test [9], 0.256 (inactive); in [10], 0.622; in test [11] it was 0.368; in [12] it was 0.902; in test [13], 0.605. In addition, the z-score in [14] is -0.204; in test [15], 0.15; in [16], -0.0318; in test [17] it was -1.58 (inactive); in test [18] it was 0.0791; in test [19] it was -1.17. For the same molecule, in test [20], the z-score was -0.0226 (inactive). The molecule further returned a composite z-score in test [2] of -0.194.
On to `COC(=O)C1=C(C)N(Cc2ccccc2)[C@]23O[C@](C(=O)OC)(C(=O)N2[C@@H]1c1ccccc1)[C@H]1CCOC(=O)[C@H]13`, for which the z-score in test [1] is -0.238 (inactive); in [3] it was 0.951 (inactive); in [4], -0.0468 (inactive); in test [5] it was 1.3 (inactive); in test [6] it was 0.443 (inactive); in [7], -0.537. Moreover, the z-score in test [8] was 0.902 (inactive); in test [9], 0.805 (inactive); in test [10], 1.06; in test [11], 0.589; in [12] it was 0.109; in test [13] it was -0.21. Also, the z-score in test [14] was 0.0449; in [15] it was -0.808; in [16], 0.74; in test [17] it was 0.642 (inactive); in test [18] it was -0.139; in test [19], -0.0135. Besides, in test [20], the z-score is 0.516 (inactive). For the same molecule, the composite z-score in [2] was -0.0984.
On to `O=C1[C@H]2[C@H]3[C@H](O)[C@H](O)CC(=NOC[C@@H](O)COCc4ccco4)[C@@H]3CC[C@H]2C(=O)N1c1ccc(F)cc1F`, for which the z-score in test [1] is -0.0233 (inactive); in test [3], 2.3 (inactive); in test [4], 0.537 (inactive); in test [5] it was 1.67 (inactive); in test [6], 0.405 (inactive); in [7], -0.51. Also, the z-score in [8] was -1.37 (inactive); in test [9], 0.523 (inactive); in test [10], -0.579; in [11] it was -0.2; in [12], 0.165; in [13], -1.22. The z-score in [14] was 0.136; in test [15] it was -1.11; in test [16], 0.42; in test [17], -0.116 (inactive); in test [18], -0.0126; in test [19], -0.221. In addition, the z-score in test [20] is 0.24 (inactive). The composite z-score in test [2] is -0.639.
Turning to `CC(C)CON=C1[C@H]2CCn3c(=O)n(-c4ccccc4)c(=O)n3[C@H]2[C@H](O)[C@@H]2O[C@H]12`, the z-score was 0.424 (inactive) in [1]; 0.175 (inactive) in test [3]; -0.2 (inactive) in test [4]; 0.0794 (inactive) in [5]; 0.0344 (inactive) in [6]; 0.0305 in test [7]. In addition, the z-score is -5.13 (inactive) in test [8]; 0.018 (inactive) in test [9]; 0.407 in test [10]; -0.464 in test [11]; 0.322 in [12]; 0.332 in test [13]. The z-score in test [14] was 0.456; in test [15] it was -1.2; in test [16], -0.174; in test [17], -0.0969 (inactive); in test [18], -0.385; in test [19], -0.209. Moreover, the z-score in test [20] is -0.829 (inactive). In test [2], this molecule yielded a composite z-score of -0.105.
Consider `CC(C)CON=C1C[C@@H](O)[C@@H](O)[C@@H]2[C@@H]3C(=O)N(Cc4ccccc4)C(=O)[C@@H]3CC[C@@H]12`, for which the z-score is 0.102 (inactive) in test [1]; 0.252 (inactive) in test [3]; 0.227 (inactive) in test [4]; 0.65 (inactive) in test [5]; -0.0378 (inactive) in [6]; 0.524 in test [7]. In addition, the z-score in test [8] is 1.39 (inactive); in [9], 0.387 (inactive); in test [10], -0.0393; in test [11] it was -0.785; in test [12], 0.449; in test [13], -0.946. The z-score in test [14] is 0.479; in test [15] it was -0.129; in test [16] it was 0.173; in [17], -0.272 (inactive); in test [18] it was -0.313; in test [19] it was -0.659. The z-score in test [20] is 0.676 (inactive). In [2], this molecule displayed a composite z-score of 0.148.
As for `CC(C)=NOCc1ccc(-c2cc(-c3ccccc3)no2)cc1`, the z-score is 0.433 (inactive) in test [1]; 0.251 (inactive) in test [3]; 0.367 (inactive) in test [4]; -0.201 (inactive) in test [5]; -0.0729 (inactive) in test [6]; 0.321 in [7]. In addition, the z-score in test [8] was -2.54 (inactive); in test [9], 0.311 (inactive); in [10], -0.0709; in test [11], 0.947; in [12] it was 0.0379; in test [13], 0.433. Also, the z-score in test [14] was 0.283; in test [15], -1.14; in [16] it was -0.49; in [17] it was -0.618 (inactive); in [18], 0.825; in test [19], -0.152. Also, the z-score in [20] was -0.589 (inactive). The same molecule gave a composite z-score in [2] of -0.283.
For the molecule `CCCNC(=O)[C@@H]1c2ccccc2C(=O)N(c2ccc(C)cn2)[C@H]1c1ccc(CO)cc1`, the z-score was -0.292 (inactive) in test [1]; 1.97 (inactive) in test [3]; -0.0991 (inactive) in [4]; 0.562 (inactive) in [5]; 0.0336 (inactive) in [6]; 0.214 in [7]. In addition, the z-score in [8] was 0.114 (inactive); in [9], 0.0822 (inactive); in test [10], -0.974; in test [11], -0.293; in test [12], -0.857; in [13] it was -0.108. The z-score in test [14] is -0.336; in [15], -0.0505; in test [16], -0.833; in test [17], 0.123 (inactive); in test [18] it was 0.657; in test [19] it was -0.351. Moreover, the z-score in test [20] is 0.418 (inactive). The same molecule came in with a composite z-score in test [2] of -0.303.
As for `NC(=O)NCC#Cc1ccc2c(c1)[C@]1(C(=O)N2)[C@H](c2ccc(O)cc2)N2[C@H](c3ccccc3)[C@H](c3ccccc3)OC(=O)[C@H]2[C@@H]1C(=O)N1CCCCCCC1`, the z-score in test [1] is -0.403 (inactive); in test [3], 0.578 (inactive); in test [4], -0.175 (inactive); in test [5] it was 0.35 (inactive); in test [6] it was 0.197 (inactive); in test [7] it was 0.0459. Also, the z-score in test [8] is 1.71 (inactive); in [9], 0.802 (inactive); in test [10], 1.2; in [11] it was 1.21; in test [12] it was 0.139; in [13] it was 1.23. The z-score in test [14] is 0.561; in test [15] it was 0.597; in test [16] it was -1.08; in test [17] it was 1.04 (inactive); in test [18] it was -0.578; in test [19], -0.413. Moreover, the z-score in test [20] is -0.118 (inactive). In test [2], this molecule gave a composite z-score of 2.04.
